The source of these data is PubChem BioAssay (Tox21).

Values joined by “and” are separate entries in the source; they are usually repeats but may differ in a detail not shown here. Equal values may be shown once. Inconclusive results are not listed. Active and inactive are the calls of the source. Unless noted, calls follow the shape of the dose curve; as a rule, active = well fitted curve in the direction sought with a large enough effect in the repeat runs; inconclusive = weak or mixed curves; inactive = no such curve, though single readings can be large; an effect the other way counts as inactive or inconclusive.

Assay [1] can be described thus: qHTS assay to test for compound auto fluorescence at 535 nm (green) in HEK293 cells (AID 720680). Also: % is scaled to controls: 0 for no effect and ±100 for the full control effect. Background: Quantitative high-throughput screening tests each substance at several concentrations.
Assay [2] is described as follows: qHTS assay to test for compound auto fluorescence at 460 nm (blue) in HEK293 cell free culture (AID 720681). Also: % is scaled to controls: 0 for no effect and ±100 for the full control effect. Summed up:
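Blue fluorescence (Ex 405/Em 460 nm, triamterene-equivalent) was read immediately after pin transfer of compound or DMSO into medium (DMEM, 10% FBS) without cells.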

Assay [3] in a line: qHTS assay to test for compound auto fluorescence at 535 nm (green) in HEK293 cell free culture (AID 720682). Also: % is scaled to controls: 0 for no effect and ±100 for the full control effect. In a few lines: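 Green-channel intensity (Ex/Em 485/535 nm) was recorded from compound-treated wells containing only DMEM with 10% FBS. Fluorescein provided the equivalency standard.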
Assay [4] in a line: qHTS assay to test for compound auto fluorescence at 590 nm (red) in HEK293 cell free culture (AID 720683). Also: % is scaled to controls: 0 for no effect and ±100 for the full control effect. Summed up:
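Red-channel autofluorescence of compounds in culture medium (DMEM, 10% FBS), no cells, measured at 540/590 nm. Rose Bengal sodium is the reference fluorophore for equivalence.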

A short description of assay [5]: qHTS assay to test for compound auto fluorescence at 590 nm (red) in HepG2 cell free culture (AID 720684). Also: % is scaled to controls: 0 for no effect and ±100 for the full control effect. In a few lines:
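No cells present: MEM + 10% FBS only. Compound pinned in, red label read (540/590 nm). Activity = fluorescence equivalent to Rose Bengal sodium.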

Assay [6] in a line: qHTS assay to test for compound auto fluorescence at 460 nm (blue) in HepG2 cell free culture (AID 720685). Also: % is scaled to controls: 0 for no effect and ±100 for the full control effect. In a few lines: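 Cell-free plates of MEM plus 10% FBS received 23 nL compound or DMSO vehicle; blue-channel (405/460 nm) intensity scored against triamterene as reference fluorophore.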
A short description of assay [7]: qHTS assay to test for compound auto fluorescence at 535 nm (green) in HepG2 cell free culture (AID 720686). Also: % is scaled to controls: 0 for no effect and ±100 for the full control effect.
Assay [8] is described as follows: qHTS assay to test for compound auto fluorescence at 460 nm (blue) in HepG2 cells (AID 720687). Also: % is scaled to controls: 0 for no effect and ±100 for the full control effect. Summed up:
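Blue-channel autofluorescence (Ex/Em 405/460 nm, triamterene-equivalent) was measured after 1 hr compound exposure at 37 C, 5% CO2. Cells were HepG2, plated overnight at 37 C in MEM plus 10% FBS.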

Assay [9] addresses Glucocorticoid receptor (Homo sapiens) (UniProt P04150). As to the kind of experiment: qHTS assay to identify small molecule agonists of the glucocorticoid receptor (GR) signaling pathway (AID 720691; active = well fitted activation curve with a large enough effect in the signal ratio in the repeat runs, not every such curve was filed as active; the % refers to the signal ratio; also: % is scaled to controls: 0 for no effect and ±100 for the full control effect). The following applies: GR-bla HeLa, beta-lactamase reporter ratio, 18 h; activation: at 62.4 µM (top of the series). Summed up:
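Compounds in DMSO, alongside positive controls, were added to GR-bla HeLa reporter cells and incubated 18 h at 37 C; GRE-driven beta-lactamase was detected by fluorescence after 2 h with FRET substrate at room temperature.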

For assay [10] the target is unchanged. As to the kind of experiment: qHTS assay to identify small molecule antagonists of the glucocorticoid receptor (GR) signaling pathway (AID 720692; active = well fitted inhibition curve with a large enough effect in the signal ratio in the repeat runs, not every such curve was filed as active; the % refers to the signal ratio; also: potency is read from the fitted curve at half-maximal effect). Summed up: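 In a 1536-well cell format, compounds were added 4 h after seeding GR-bla HeLa cells, together with dexamethasone at 5 nM final; reporter activity was measured by FRET-substrate fluorescence following 18 h at 37 C.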

A short description of assay [11]: qHTS assay to identify small molecule antagonists of the glucocorticoid receptor (GR) signaling pathway - cell viability counter screen (AID 720693). Also: nearly all actives have a fitted effect of over 55% in size. Also: potency is read from the fitted curve at half-maximal effect.
Assay [12] is described as follows: qHTS assay for identifying genotoxic compounds that show differential cytotoxicity against isogenic chicken DT40 cell lines with known DNA damage response pathways - wild type cell line (AID 743012). Also: nearly all actives have a fitted effect of over 60% in size. Also: potency is read from the fitted curve at half-maximal effect. In a few lines: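 Viability of DNA repair-proficient chicken DT40 cells was assessed by CellTiter-Glo luminescence following 40 h compound exposure at 37 C/5% CO2.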

A short description of assay [13]: qHTS assay for identifying genotoxic compounds that show differential cytotoxicity against isogenic chicken DT40 cell lines with known DNA damage response pathways - Rev3 mutant cell line (AID 743014). Also: potency is read from the fitted curve at half-maximal effect; nearly all actives have a fitted effect of over 55% in size.
A short description of assay [14]: qHTS assay for identifying genotoxic compounds that show differential cytotoxicity against isogenic chicken DT40 cell lines with known DNA damage response pathways - Rad54/Ku70 mutant cell line (AID 743015). Also: nearly all actives have a fitted effect of over 60% in size. Also: potency is read from the fitted curve at half-maximal effect.
For assay [15], the target named is Androgen receptor (Homo sapiens) (UniProt P10275). As to the kind of experiment: qHTS assay to identify small molecule agonists of the androgen receptor (AR) signaling pathway using the MDA cell line (AID 743040; also: % is scaled to controls: 0 for no effect and ±100 for the full control effect; nearly all actives have a fitted effect of over 20% in size). In a few lines: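 Stable MMTV-luciferase reporter in MDA-kb2 cells; note the promoter carries GR as well as AR response elements. 16 h compound treatment, 37C, 0% CO2; ONE-Glo luminescence endpoint.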
Chain of Androgen receptor (Homo sapiens) (P10275 whole entry, looked up): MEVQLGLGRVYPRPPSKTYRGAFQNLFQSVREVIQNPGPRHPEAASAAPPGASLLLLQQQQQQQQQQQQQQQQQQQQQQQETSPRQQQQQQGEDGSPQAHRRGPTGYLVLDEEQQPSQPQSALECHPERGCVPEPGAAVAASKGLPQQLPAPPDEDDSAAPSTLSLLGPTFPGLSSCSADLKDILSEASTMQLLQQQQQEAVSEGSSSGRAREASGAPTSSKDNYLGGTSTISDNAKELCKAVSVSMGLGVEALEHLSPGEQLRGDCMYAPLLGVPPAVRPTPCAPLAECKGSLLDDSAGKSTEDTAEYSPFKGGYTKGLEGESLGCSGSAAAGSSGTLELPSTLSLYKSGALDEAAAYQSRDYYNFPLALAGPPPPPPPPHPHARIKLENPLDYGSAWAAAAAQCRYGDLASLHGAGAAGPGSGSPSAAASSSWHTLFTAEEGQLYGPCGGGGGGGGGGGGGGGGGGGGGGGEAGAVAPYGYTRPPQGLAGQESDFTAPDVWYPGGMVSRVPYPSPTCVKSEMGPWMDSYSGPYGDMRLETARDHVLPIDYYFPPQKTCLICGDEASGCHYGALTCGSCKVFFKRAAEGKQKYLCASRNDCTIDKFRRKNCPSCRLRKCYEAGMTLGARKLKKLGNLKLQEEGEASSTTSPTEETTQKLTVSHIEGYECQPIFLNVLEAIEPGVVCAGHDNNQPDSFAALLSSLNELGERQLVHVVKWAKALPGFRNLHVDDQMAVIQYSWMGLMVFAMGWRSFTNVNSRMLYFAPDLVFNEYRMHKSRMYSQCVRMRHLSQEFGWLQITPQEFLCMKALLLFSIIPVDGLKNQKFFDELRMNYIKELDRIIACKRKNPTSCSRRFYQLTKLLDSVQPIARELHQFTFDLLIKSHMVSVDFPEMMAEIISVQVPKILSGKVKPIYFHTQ

The nature of assay [16]: qHTS assay to identify small molecule antagonists of the androgen receptor (AR) signaling pathway using the MDA cell line - cell viability counter screen (AID 743041; also: nearly all actives have a fitted effect of over 45% in size; also: potency is read from the fitted curve at half-maximal effect). Summed up: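 Using the breast carcinoma line MDA-kb2 AR-luc, test chemicals were co-incubated with R1881 for 16 h; CellTiter-Fluor reagent, added at 15.5 h, provided a fluorescence measure of live cells.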

The nature of assay [17]: qHTS assay to identify small molecule antagonists of the androgen receptor (AR) signaling pathway - cell viability counter screen (AID 743033; also: nearly all actives have a fitted effect of over 45% in size; also: potency is read from the fitted curve at half-maximal effect).
The target of assay [18] is Androgen receptor (Homo sapiens) (UniProt P10275). As to the kind of experiment: qHTS assay to identify small molecule antagonists of the androgen receptor (AR) signaling pathway using the MDA cell line (AID 743042; also: nearly all actives have a fitted effect of over 55% in size; also: potency is read from the fitted curve at half-maximal effect). In a few lines:
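Antagonist mode: compounds plus R1881 agonist added to MDA-kb2 AR-luc cells, incubated 16 h at 37C. Luciferase reporter luminescence quantified, with multiplexed CellTiter-Fluor readout for cell viability.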

Assay [19] has the same target. Nature of the assay: qHTS assay to identify small molecule antagonists of the androgen receptor (AR) signaling pathway (AID 743035; active = well fitted inhibition curve with a large enough effect in the signal ratio in the repeat runs, not every such curve was filed as active; the % refers to the signal ratio; also: potency is read from the fitted curve at half-maximal effect). Summed up: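 Reporter HEK293 cells were exposed to compounds and R1881 overnight (16 h, 37C); beta-lactamase activity was then quantified by FRET fluorescence.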

Chain of Glucocorticoid receptor (Homo sapiens) (P04150 whole entry, looked up): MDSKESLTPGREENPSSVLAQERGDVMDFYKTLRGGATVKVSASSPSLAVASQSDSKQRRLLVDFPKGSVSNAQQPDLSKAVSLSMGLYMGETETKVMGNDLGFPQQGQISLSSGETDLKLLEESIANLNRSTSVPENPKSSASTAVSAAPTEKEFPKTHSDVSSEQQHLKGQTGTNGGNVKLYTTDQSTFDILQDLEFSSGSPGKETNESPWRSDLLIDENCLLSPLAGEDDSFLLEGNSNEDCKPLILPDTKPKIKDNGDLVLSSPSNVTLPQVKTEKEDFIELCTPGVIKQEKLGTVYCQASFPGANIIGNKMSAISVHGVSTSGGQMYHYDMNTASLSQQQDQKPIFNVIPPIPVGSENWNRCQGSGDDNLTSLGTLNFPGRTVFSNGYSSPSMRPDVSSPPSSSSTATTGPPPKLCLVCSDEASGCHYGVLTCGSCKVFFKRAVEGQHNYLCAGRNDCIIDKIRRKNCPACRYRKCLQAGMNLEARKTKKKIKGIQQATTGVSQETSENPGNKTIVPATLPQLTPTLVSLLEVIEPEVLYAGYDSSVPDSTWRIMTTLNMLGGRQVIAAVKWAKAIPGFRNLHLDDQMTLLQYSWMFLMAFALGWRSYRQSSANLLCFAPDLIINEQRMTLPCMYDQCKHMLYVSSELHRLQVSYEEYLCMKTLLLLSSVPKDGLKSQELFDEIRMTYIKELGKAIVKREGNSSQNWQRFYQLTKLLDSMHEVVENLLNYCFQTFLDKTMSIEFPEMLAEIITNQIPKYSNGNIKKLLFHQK

As for `CCO/N=C(\CC)C1=C(O)CC(c2c(C)cc(C)cc2C)CC1=O` (stereo not given), the call in assay [1], in assay [3], in assay [4], in assay [5] and in [15] was inactive. Also, the Potency entry in assay [2], in assay [6], in assay [7], in [8], in assay [9] and in [10] was “inactive” each time. In addition, the Potency result in assay [11] and in assay [16] was “inactive” throughout. Besides, the Potency in assay [12] is 48.5 µM (active); in assay [13], 51.4 µM (active); in assay [14] it was 62.5 µM (active).

`[O]=[Cr](=[O])([OH])[O][Cr](=[O])(=[O])[OH]`: the molecule was classed as inactive in [1], in assay [3], in assay [4], in assay [5] and in assay [15]. The Potency result in assay [2], in assay [6], in assay [7], in assay [8], in assay [16] and in assay [18] was “inactive” each time. Moreover, the Potency is 3.08 µM (active) in assay [10]; 21.1 µM (active) [middle of 4 runs] in [12]; 7.83 µM (active) and 21.8 µM (active) in assay [17].

On to `C=CCBr`, for which the molecule was classed as inactive in [1], in assay [3], in assay [4] and in assay [5]. For the same molecule, the Potency result in assay [2], in [6], in [7], in assay [8], in [9] and in [12] was “inactive” throughout. Besides, the Potency entry in [14], in [17] and in assay [16] was “inactive” throughout.

In the case of `CC(Cc1ccc2c(c1)OCO2)NO` (stereo not given), the molecule was called inactive in [1], in assay [3], in [4] and in assay [5]. In addition, the Potency entry in assay [2], in assay [6], in [7], in assay [8], in [9] and in [11] was “inactive” each time. For the same molecule, the Potency result in [12], in assay [14], in [17] and in [16] was “inactive” throughout.

For the molecule `CSC(=O)c1c(C(F)F)nc(C(F)(F)F)c(C(=O)SC)c1CC(C)C`, the outcome in assay [1], in [3], in assay [4] and in [5] was inactive. The Potency result in [2], in assay [6], in assay [7], in [8], in assay [9] and in assay [17] was “inactive” in each case. The Potency result in assay [16] is “inactive”. Besides, the Potency is 34.2 µM (active) in assay [12], 27.1 µM (active) in [13] and 30.5 µM (active) in assay [14].

For `CCC(OC(C)=O)C(CC(C)NC)(c1ccccc1)c1ccccc1` (stereo not given), the molecule was classed as inactive in [1], in [3], in assay [4], in assay [5] and in assay [15]. For the same molecule, the Potency entry in [2], in assay [6], in [7], in assay [8], in assay [11] and in assay [17] was “inactive” each time. Also, the Potency in assay [12] was 7.76 µM (active); in [13] it was 15.5 µM (active); in assay [14], 15.5 µM (active); in assay [19], 49.4 µM (active); in assay [16], 27.5 µM (active); in assay [18], 21.9 µM (active).

For `O=[N+]([O-])[O-].[Tl+]`, the molecule was called inactive in [1], in [3], in [4] and in assay [5]. For the same molecule, the Potency result in [2], in [6], in [7], in assay [8], in assay [9] and in assay [11] was “inactive” in each case. In addition, the Potency result in [16] is “inactive”. Further, the Potency is 1.55 µM (active) in assay [12] and 1.09 µM (active) in assay [14].

In the case of `CC(=O)[O][Sn]([c]1ccccc1)([c]1ccccc1)[c]1ccccc1`, the outcome in assay [1], in assay [3], in assay [4] and in [5] was inactive. The Potency result in assay [2], in assay [6], in assay [7] and in assay [8] was “inactive” in each case. The Potency was 0.871 µM (active) in assay [11]; 0.122 µM (active) in assay [12]; 0.172 µM (active) in [13]; 0.172 µM (active) in [14]; 245 nM (active) in assay [17]; 5.45 µM (active) in assay [16].
